The results in this text go back to the supplement of paper PMC13094657.

± gives the standard deviation of the averaged measurements.

The assay concerns MDA-MB-231. The experiment in a line: kynurenine production, fold change vs DMSO IFNg/TNF control; higher = more kynurenine produced (less inhibition). Conditions: pre-treatment time: 18 h then 24 h IFNg/TNF. An outline of the steps: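 In 96-well plates, MDA-MB-231 cells (7 × 10^4/well) were given 24 h to settle, pre-treated for 18 h with each natural product in 0.1% DMSO, and stimulated for 24 h with IFNγ (1 U/ml) and TNF (6.25 ng/ml) at 37°C. Supernatants were processed with trichloroacetic acid and p-dimethylaminobenzaldehyde and read at 492 nm against 0–100 μM standards. In the first screening round, kynurenine production, as fold change over same-plate cytokine-stimulated vehicle wells, was averaged over duplicate plates.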
For the compound `C=C1C[C@@]2(O)O[C@@]3(C[C@H]2C(C)C)[C@@H](C)CC[C@@H]13` [Curcumol] (compound dose: 10 uM), the kynurenine production turned out to be 0.833 ± 0.1. The same measure for `C[C@@H]1CC[C@]2(C(=O)O[C@@H]3O[C@H](CO)[C@@H](O)[C@H](O)[C@H]3O)CC[C@]3(C)C(=CC[C@@H]4[C@@]5(C)CC[C@H](O)[C@](C)(C(=O)O)[C@@H]5CC[C@]43C)[C@@H]2[C@]1(C)O` [Ilexsaponin A] (compound dose: 10 uM): 0.883 ± 0.013; for `CC(C)=CCC[C@@](C)(O)[C@H]1CC[C@]2(C)[C@@H]1[C@H](O)C[C@@H]1[C@@]3(C)CC[C@H](O)C(C)(C)[C@@H]3CC[C@]12C` [(20R)-Protopanaxadiol] (compound dose: 10 uM): 0.793 ± 0.14.

For the compound `CC1(C)[C@@H](O[C@H]2O[C@H](C(=O)O)[C@@H](O)[C@H](O)[C@H]2O[C@@H]2O[C@H](C(=O)O)[C@@H](O)[C@H](O)[C@H]2O)CC[C@]2(C)[C@H]3C(=O)C=C4[C@@H]5C[C@@](C)(C(=O)O)CC[C@]5(C)CC[C@@]4(C)[C@]3(C)CC[C@@H]12` [Glycyrrhizic acid] (compound dose: 10 uM), the kynurenine production was 0.842 ± 0.057. The value for `CC12CCC(CC1=O)C2(C)C` (centres undefined) [Camphor] (compound dose: 10 uM) was 0.832 ± 0.21; that for `C[C@@H]1O[C@@H](O[C@H]2[C@H](O[C@H]3CC[C@@]4(C)[C@@H](CC[C@]5(C)[C@@H]4CC=C4[C@@H]6CC(C)(C)CC[C@]6(C(=O)O[C@@H]6O[C@H](CO[C@@H]7O[C@H](CO)[C@@H](O)[C@H](O)[C@H]7O)[C@@H](O)[C@H](O)[C@H]6O)CC[C@]45C)[C@]3(C)CO)OC[C@H](O)[C@@H]2O)[C@H](O)[C@H](O[C@@H]2O[C@H](CO)[C@@H](O[C@@H]3O[C@H](CO)[C@@H](O)[C@H](O)[C@H]3O)[C@H](O)[C@H]2O)[C@H]1O` [Macranthoidin B] (compound dose: 10 uM) was 0.787 ± 0.18; that for `CCCCC/C=C/C=C/C(=O)O[C@H]1C(C)=C[C@]23C(=O)[C@@H](C=C(CO)[C@@H](O)[C@]12O)[C@H]1[C@@H](C[C@H]3C)C1(C)C` [3-O-(2'E,4'EDecadienoyl)ingenol] (compound dose: 10 uM) was 0.812 ± 0.086.

For `CC(=O)c1c[nH]c2ccccc12` [3-acetylindol] (compound dose: 10 uM), the kynurenine production turned out to be 1.11 ± 0.14.

For `C[C@H]1[C@H](C)CC[C@]2(C(=O)O)CC[C@]3(C)C(=CC[C@@H]4[C@@]5(C)C[C@@H](O)[C@H](O)[C@@](C)(CO)[C@@H]5CC[C@]43C)[C@H]12` [Asiatic acid] (compound dose: 10 uM), the kynurenine production turned out to be 0.85 ± 0.16.
